From PubChem
Beta apoptosis: blocks beta cell apoptosis. INS-1E cytokine-induced death, ATP luminescence, 48 h; percent of positive-control rescue, neutral wells zero. AID 435005. 0.8% of 300,000 active. protection from apoptosis, % (test concentration not listed);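 active = Every replicate reaches about 75%, or at least half do and their mean reaches it too, limit read from the data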;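 note: 0% = cytokine-treated negative control wells and 100% = positive control rescue; higher means more ATP so stronger rescue from cytokine killing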
GRIN3A LBD mod: NR3A (human) ligand-binding domain modulation | 2.5% of 340,000 active | NR3A LBD differential scanning fluorimetry, Tm shift; 0% = protein alone, 100% = glycine-bound protein | Tm shift relative to glycine control, % at 25 µM | AID 1259313;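 active = melting temperature shift of at least 10% of the positive control shift, at one fixed dose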
CSC inhib: blocks cancer stem cells | 1.1% of 300,000 active | cancer stem cell-like cells viability, luminescence | AID 2717 | inhibition, % at 7.5 µM; in the data active = inhibition above about 75%; tested in HMLE shEcad cells
Mdm2-MdmX inh: human Mdm2/MdmX binding inhibition. SaOS-2 split-luciferase Mdm2/MdmX complementation, luminescence. inhibition, % at 8 µM. 3% of 330,000 active. AID 485346;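 active = inhibition of at least 50% at 8 µM in the primary screen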
MPTP block: blocks calcium-induced mitochondrial swelling. inhibition, % at 10 µM. AID 602449. 1.4% of 360,000 active. isolated mouse mitochondria, Ca2+ swelling absorbance, 30 min;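 active = inhibition of 50% or more, scaled per plate between neutral and stimulator controls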;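 note: 0% = DMSO wells given calcium and 100% = 1 mM EGTA wells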
Gli-Sufu block: antagonists of Gli-Sufu signaling. 0.74% of 340,000 active. inhibition, % at 5 µM. AID 588413. Sufu-KO-LIGHT fibroblasts, Gli luciferase reporter luminescence;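 active = inhibition above about 55%, limit read from the data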;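 note: 0% = DMSO-treated cells and 100% = wells with medium but no cells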
Gli antag conf: Gli-SUFU antagonism confirmation, single concentration; shares compounds with Gli-Sufu block; AID 602428; Sufu-KO-LIGHT cells, Gli luciferase reporter, luminescence; inhibition, % at 5 µM; 40% of 2,500 active;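 active = mean inhibition at 5 µM reaching about 45%, limit read from the data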;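 note: plate controls were DMSO-treated cells for no effect and wells lacking cells for full effect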
SufuKO cytotox: cytotoxicity counter-screen for Gli-SUFU antagonists. shares compounds with Gli-Sufu block. Sufu-KO-LIGHT cells cytotoxicity, ATP luminescence. cytotoxicity, % at 5 µM. 32% of 2,500 active. AID 651994;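 active = mean cytotoxicity at 5 µM above about 25%, limit read from the data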;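 note: cells exposed to compound overnight for roughly 16 to 18 hours; plate controls were DMSO wells with cells for no effect and medium without cells for full effect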
Wnt3a cs: inhibits Wnt3a reporter, counter-screen for Gli-SUFU antagonists | shares compounds with Gli-Sufu block | Wnt-LIGHT cells, Wnt3a-driven luciferase reporter, luminescence | inhibition, % at 6.25 µM | 20% of 2,500 active;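 active = mean inhibition above about 25%, limit read from the data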
The depositor's hits bear a star; x = not tested or not shown. Rows were chosen to be rich in hits. Some 6.6% of all compounds tested hit in one or more screens of this group.

SMILES	Beta apoptosis	GRIN3A LBD mod	CSC inhib	Mdm2-MdmX inh	MPTP block	Gli-Sufu block	Gli antag conf	SufuKO cytotox	Wnt3a cs
CCC1(O)C(=O)OCc2c1cc1n(c2=O)Cc2cc3cc(O)ccc3nc2-1 (stereo not drawn)	x	-0.5	x	x	-2.8	52.0	64.1*	50.9*	-71.8
CCC(C(=O)N1CCN(S(=O)(=O)c2ccc(F)cc2)CC1)c1ccccc1 (stereo not drawn)	-2.4	1.1	-5.6	5.8	-0.6	-3.8	x	x	x
Cc1c(OCC(=O)C(C)(C)C)ccc2c3c(c(=O)oc12)CCCC3	x	0.6	51.9	6.4	3.5	62.3*	27.4	6.5	-50.1
COC(=O)C1=C(C(=O)OC)[C@@H]2N(C)c3ccccc3[C@@]23C[C@@H](CO)N=C3N1	-3.8	0.6	x	10.0	x	-6.3	x	x	x
NC(=O)COc1ncnc2scc(-c3ccc(F)cc3)c12	-8.5	-0.4	-5.3	9.6	0.7	54.2	14.4	11.7	-6.7
C=CCOC(=O)c1[nH]c2c(c1C)C(=O)CC(c1cc(OC)c(OC)c(OC)c1)C2 (stereo not drawn)	49.8	-1.0	-4.9	39.3	36.6	50.8	61.3*	15.6	24.7
Cc1ccc(Cn2c(N3CCN(CCO)CC3)nc3c2c(=O)n(C)c(=O)n3C)cc1	-3.0	2.0	-10.0	16.8	-1.3	50.9	15.2	8.2	-6.3
O=C([O-])c1cc(-c2ccccc2)cc(-c2ccccc2)[n+]1CCc1ccc(Cl)cc1	x	-4.3	x	x	2.5	77.5*	67.3*	35.8*	-23.3
O=c1[nH]c2ccccc2nc1/C=C/c1ccccc1	6.7	0.9	-18.2	-61.3	0.1	-30.5	x	x	x
C/C(=N\NC(=O)c1ccn(C)n1)c1ccc(NC(=O)C2CCC2)cc1	-1.2	0.6	24.5	10.9	0.2	71.9*	21.0	14.1	18.5
COc1ccccc1NC(=O)c1ccc2c(c1)N(CC#N)C(=O)C(C)(C)O2	4.2	-4.8	-0.4	9.8	-0.4	52.0	23.4	1.7	-21.2
CCOc1ccc(NC(=S)Nc2ccc(OCC)cc2)cc1	-3.0	0.5	x	-6.8	1.3	-10.5	x	x	x
FC(F)Sc1ccc(-n2cc(-c3ccccc3)[n+]3c2CCC3)cc1	20.5	-2.1	x	-11.9	-1.4	60.5*	58.6*	36.3*	-24.3
C/C(=N\Nc1nc2ccccc2nc1C)c1ccccc1O	7.3	2.4	11.1	16.6	10.9	-5.7	x	x	x
Cc1ccc(NC(=O)CC(NCC2CCCO2)C(=O)O)cc1C (stereo not drawn)	-1.3	-0.3	-3.6	-9.3	0.9	56.9*	20.6	-2.1	13.6
COc1cc(C(=O)NC2CCCc3c2cnn3-c2ccccc2F)cc(OC)c1OC (stereo not drawn)	19.6	-0.6	-10.0	17.6	-0.4	61.1*	47.7*	34.1*	13.4
O=[N+]([O-])c1cnc2ccccc2c1	-5.9	-5.3	-4.6	8.7	-9.3	-8.1	x	x	x
CN1/C(=C\C(=O)COC(=O)c2ccc(O)c(O)c2)C(C)(C)c2ccccc21	95.1*	-3.6	28.1	29.8	x	64.9*	64.3*	25.6*	75.4*
CS(=O)(=O)c1nc(S(=O)(=O)c2ccc(Cl)cc2)c(NCCCn2ccnc2)s1	-2.8	-1.1	15.5	4.0	-2.2	57.0*	11.1	5.6	2.6
O=c1cc(CN2CCN(c3ccccc3F)CC2)c2cc(O)c(-c3ccccc3)cc2o1	-3.7	2.2	-3.7	2.9	-10.8	8.1	x	x	x
Cc1ccc(S(=O)(=O)NC(C)(C)CN2CCCCC2)cc1	-4.3	-3.0	7.0	1.9	0.3	11.0	x	x	x
CCOC(=O)c1c(C)[nH]c(C)c1S(=O)(=O)NC(CC)CN1CCOCC1 (stereo not drawn)	x	-1.4	-5.2	-2.1	-1.1	1.8	x	x	x
Cc1cc(C)nc(NN2C(=O)/C(=C/c3ccc(O)cc3)SC2=S)n1	0.7	-4.7	0.1	8.7	0.3	55.5*	32.1	5.9	21.2
